# Test results published in PubChem BioAssay.
# Records with an inconclusive call do not appear. Activity calls are given as the source filed them.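 How the source made its calls, unless noted: active means viability loss from added drug above about 55%, and viability with drug at most 40%, in both replicates (limit read from the data, passing the limit was not always enough); inconclusive means both conditions met in only one replicate; inactive means neither replicate meets both conditions.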
# What was measured:
# [1] = SK-BR-3 cell growth inhibitors, pilot screen, 24 h, human (AID 572;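 active means viability at or below 10% of carrier control in both of two separate runs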;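 further: compound exposure lasted between 18 and 24 h rather than exactly 24 h; 100% = carrier-treated control wells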); details: SK-BR-3 viability, CellTiter-Glo luminescence, at 10 µM, stronger effect = lower value
# [2] = HUVEC growth inhibition – cell-based, human, primary screen (AID 575;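 active means viability at or below 30% in both replicate assays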;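 further: 100% = median of untreated cell wells with 0.1% DMSO on each plate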); details: HUVEC proliferation, CellTiter-Glo luminescence, 72 h; at 10 µM; stronger effect = lower value
# [3] = growth inhibitors of H69AR lung tumor, primary screen, human, duplicate replicates (AID 580;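 active means viability at or under a set limit in both replicates, limit being median viability minus 3 SD, cut at about 48% in these data, passing the limit was not always enough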;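 further: 100% = mean luminescence of untreated wells and 0% = no signal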); details: H69AR lung tumor cells viability, ATP luminescence, 72 h; at 10 µM; stronger effect = lower value
# [4] = reversal of MRP1-mediated doxorubicin resistance, pilot screen, H69AR cells, doxorubicin co-treatment (AID 601); details: CellTiter-Glo, 72 h, at 10 µM; for differential viability (reversal): stronger effect = higher value
# [5] = 384-well plate pilot, post-Golgi transport modulator project, inhibition of yeast transport mutant growth (AID 636; in the data active means inhibition above about 31%); details: absorbance 615 nm, about 18 h, stronger effect = higher value
# [6] = growth suppression of yeast trafficking mutant, preliminary HTS, modulators of trafficking downstream of Golgi apparatus project, 1536-format plate, OD 615 nm (AID 637; in the data active means inhibition above about 30%); details: yeast transport mutant growth, absorbance 615 nm, 18 h; stronger effect = higher value
# [7] = reducers of endogenous Her2 protein level, primary screen, SKBR3 breast tumor cells, AlphaScreen, ATP viability (AID 461;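 active means Her2 level under about 52% in both replicate screens, with viability over 70% of control, limit read from the data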;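 on Her2 level: lower value means less Her2 protein in the cells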;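 on viability: percent of carrier control wells set as 100% viability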); details: 18-24 h, measured here: SKBR3 viability, ATP luminescence, at 10 µM
# [8] = biological target: Receptor tyrosine-protein kinase erbB-2 (Homo sapiens) (UniProt P04626); experiment: as above; details: 18-24 h, at 10 µM, stronger effect = lower value
# [9] = Restrictive medium S. cerevisiae growth inhibition, OD615, pilot screen of yeast lifespan reduction project, restrictive growth control (AID 706;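 active means growth inhibition above a set limit, 3 SD over mean compound inhibition, in both replicates, cut at about 43% in these data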;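 further: modified DeaD lifespan yeast strain shifted to restrictive glucose medium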); details: OD615, 48 h, at 10 µM, stronger effect = higher value
# [10] = viability gain of MRP-1-high H69AR cells under doxorubicin, pilot screen, MRP-1 activator project, CellTiter-Glo, duplicate (AID 807;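 active means viability increase at or above a cutoff of the median across tested compounds plus 3 SD, cut at about 8.5% in these data, passing the limit was not always enough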;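 further: compound pretreatment 18-22 h then 72 h combined with doxorubicin; 0% = doxorubicin alone and 100% = vehicle without doxorubicin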); details: H69AR viability with doxorubicin, CellTiter-Glo luminescence; at 10 µM; stronger effect = higher value
# [11] = growth suppression of beta-catenin knockout HCT116, pilot screen, human colon tumor cells (AID 823;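 active means cell viability at or below a set limit in both duplicate runs, the limit being the all-compound median minus 4 SD, cut at about 23% in these data, passing the limit was not always enough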;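 further: 0% = wells killed by 20 µM Hyamine and 100% = untreated DMSO cell wells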); details: CellTiter-Glo, 60 h, at 10 µM, stronger effect = lower value
# [12] = growth suppression of PTEN-deleted HCT116, pilot screen, cell-based, HCT116 clonal line, CellTiter-Glo (AID 824;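 active means viability at or below 27.92% in each of two runs, the all-compound median minus 4 SD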;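 further: 0% = 20 µM Hyamine control and 100% = vehicle cell control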); details: 60 h, at 10 µM, stronger effect = lower value
# [13] = inhibitors of the yeast RAM network, pilot screen, dse1pr::URA3 reporter, 5-FOA selection (AID 869;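 active means inhibition over a set limit, the all-compound mean plus 3 SD, in both replicate runs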;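 further: 0% = DMSO wells with no growth and 100% = 10 µM 1-NA-PP1 with full growth; RAM network block rescues cells from 5-FOA so hits raise OD615 growth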); details: S. cerevisiae dse1pr::URA3 5-FOA growth, OD615, 2 d; at 10 µM; stronger effect = higher value; strain carries analog-sensitive mutant Cbk1 kinase
# [14] = OD615 S. cerevisiae growth inhibition, permissive medium, pilot counter-assay, permissive growth control for S. cerevisiae lifespan shortening project (AID 705;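 active means growth inhibition above 25% in both replicates, a cutoff set 3 SD above the mean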); details: OD615, 24 h, at 10 µM, stronger effect = higher value
# [15] = H69AR cells + 2 uM doxorubicin, measured here: viability with 2 uM doxorubicin, stronger effect = lower value
# [16] = H69AR cells, compound alone cytotoxicity
# Chain of Receptor tyrosine-protein kinase erbB-2 (Homo sapiens) (P04626 whole entry, looked up): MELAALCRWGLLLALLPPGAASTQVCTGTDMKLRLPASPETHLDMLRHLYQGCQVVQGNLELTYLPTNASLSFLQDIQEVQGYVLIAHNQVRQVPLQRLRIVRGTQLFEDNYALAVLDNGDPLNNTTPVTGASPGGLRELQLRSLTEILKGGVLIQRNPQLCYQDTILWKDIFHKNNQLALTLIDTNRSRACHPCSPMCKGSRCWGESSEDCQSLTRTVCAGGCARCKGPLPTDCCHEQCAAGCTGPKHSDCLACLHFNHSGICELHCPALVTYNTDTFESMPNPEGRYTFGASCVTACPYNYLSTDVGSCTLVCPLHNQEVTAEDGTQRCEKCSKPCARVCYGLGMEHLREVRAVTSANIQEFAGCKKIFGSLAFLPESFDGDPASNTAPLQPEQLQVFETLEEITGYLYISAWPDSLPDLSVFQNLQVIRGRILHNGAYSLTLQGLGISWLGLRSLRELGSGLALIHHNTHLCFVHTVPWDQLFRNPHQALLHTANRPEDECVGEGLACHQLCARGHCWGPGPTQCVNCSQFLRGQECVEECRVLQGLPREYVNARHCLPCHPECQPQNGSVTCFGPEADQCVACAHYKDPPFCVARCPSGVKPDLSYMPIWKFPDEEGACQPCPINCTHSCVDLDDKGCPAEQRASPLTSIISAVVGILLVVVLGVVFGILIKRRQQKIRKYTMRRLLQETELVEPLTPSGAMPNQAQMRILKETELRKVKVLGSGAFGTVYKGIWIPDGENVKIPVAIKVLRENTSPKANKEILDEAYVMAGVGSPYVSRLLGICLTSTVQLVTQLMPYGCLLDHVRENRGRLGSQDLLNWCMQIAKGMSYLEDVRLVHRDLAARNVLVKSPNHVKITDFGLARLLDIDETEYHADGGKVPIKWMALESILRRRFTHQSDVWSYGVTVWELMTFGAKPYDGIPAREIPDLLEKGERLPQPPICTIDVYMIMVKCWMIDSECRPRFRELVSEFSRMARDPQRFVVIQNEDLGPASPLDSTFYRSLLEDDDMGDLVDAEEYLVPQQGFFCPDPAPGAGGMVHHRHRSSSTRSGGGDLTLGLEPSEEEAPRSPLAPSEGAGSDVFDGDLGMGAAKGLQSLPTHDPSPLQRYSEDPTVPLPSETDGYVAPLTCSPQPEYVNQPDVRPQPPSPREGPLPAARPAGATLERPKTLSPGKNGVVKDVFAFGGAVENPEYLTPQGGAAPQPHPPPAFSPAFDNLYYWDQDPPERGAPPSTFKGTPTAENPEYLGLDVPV
SMILES,viability [1],viability [2],viability [3],differential viability (reversal) ([4]; H69AR cells + 2 uM doxorubicin),"viability [4, 15] [%]","viability [4, 16] [%]",inhibition [5],inhibition [6],viability [7] [%],Her2 level [8],growth inhibition [9],viability increase [10],viability [11],viability [12],inhibition [13],growth inhibition [14]
CNCCC=C1c2ccccc2CCc2ccccc21,23%,71.6% (inactive),80.1% (inactive),4.63% (inactive),75.5,80.1,,,,,,,,,,
CC1=C(/C=C/C(C)=C/C=C/C(C)=C/C(=O)O)C(C)(C)CCC1,84% (inactive),83.7% (inactive),104% (inactive),2% (inactive),102,104,0.91% (inactive),8.67% (inactive),,,,,,,,
CCn1c2ccccc2c2cc(N)ccc21,117% (inactive),,,-6.75% (inactive),56.8,50,-5.73% (inactive),1.59% (inactive),117,91.5% (inactive),,,,,,
CCN(CCCCOC(=O)c1ccc(OC)c(OC)c1)C(C)Cc1ccc(OC)cc1 (stereo not drawn),88% (inactive),64.4% (inactive),78.9% (inactive),6.16% (inactive),72.8,78.9,,,,,,,,,,
Cc1ccc(OCCN2CCN(C(=O)CCC(=O)Nc3nnc(C)s3)CC2)cc1,88% (inactive),118% (inactive),88.6% (inactive),-3.2% (inactive),91.8,88.6,-7.03% (inactive),2.91% (inactive),,,,,,,,
CCc1c(C)c2ccc(OCC(=O)OC)cc2oc1=O,109% (inactive),92.8% (inactive),94.4% (inactive),-2.49% (inactive),96.9,94.4,-1.49% (inactive),21.4% (inactive),,,,,,,,
CC(C)N=c1cc2n(-c3ccc(Cl)cc3)c3ccccc3nc-2cc1Nc1ccc(Cl)cc1,102% (inactive),9.11% (active),64.4% (inactive),-6.59% (inactive),71,64.4,,,,,,,,,,
CCCc1ccc(Oc2cn[nH]c2-c2ccc(O)c(C)c2O)cc1,106% (inactive),,,-26.3% (inactive),34.6,8.33,100% (active),100% (active),106,76.5% (inactive),,,,,,
Cc1cccc(C)c1NC(=O)COC(=O)c1nonc1N,79% (inactive),108% (inactive),98.9% (inactive),4.63% (inactive),94.3,98.9,-4.13% (inactive),-7.09% (inactive),,,,,,,,
O=C(NC1CCCCC1)C(c1ccccc1)N(Cc1ccco1)C(=O)Cn1cnc2ccccc21 (stereo not drawn),102% (inactive),,78.3% (inactive),8.18% (inactive),70.1,78.3,-5.33% (inactive),-4.92% (inactive),102,90% (inactive),,,,,,
Cc1ccc(O)c(-c2cc3ccccc3[nH]2)c1,105% (inactive),,70.2% (inactive),11.1% (inactive),59.2,70.2,-8.92% (inactive),0.33% (inactive),105,87% (inactive),,,,,,
Nc1nonc1C(=O)NCCNCc1cc(Br)ccc1OCc1ccccc1F,97.5% (inactive),,66.8% (inactive),-1.58% (inactive),68.4,66.8,-5.87% (inactive),-6.13% (inactive),97.5,78.5% (inactive),,,,,,
CCN1CCN(Cc2nc3c(c(=O)[nH]c(=O)n3C)n2Cc2ccccc2Cl)CC1,,87.9% (inactive),92% (inactive),-4.17% (inactive),96.2,92,-0.51% (inactive),-3.17% (inactive),80.5,114% (inactive),,,,,,
O=C(NC1CCCC1)C(c1cccs1)N(C(=O)c1ccno1)c1ccccc1 (stereo not drawn),,95.2% (inactive),91.2% (inactive),6.13% (inactive),85.1,91.2,-3.78% (inactive),5.08% (inactive),57.5,92% (inactive),,,,,,
Cn1c(=O)[nH]c(=O)c2c1nc(CN1CCN(c3cccc(Cl)c3)CC1)n2CCc1ccccc1,75% (inactive),,,-1.32% (inactive),24.8,23.5,-1.04% (inactive),-6.98% (inactive),75,96% (inactive),,,,,,
CCc1ccc2oc(-c3cc(N)ccc3Cl)nc2c1,102% (inactive),,77.2% (inactive),-12.2% (inactive),89.4,77.2,-0.54% (inactive),-4% (inactive),102,87.5% (inactive),,,,,,
CC(CN(C)Cc1ccccc1)OC(=O)c1ccc2c(c1)OCCO2 (stereo not drawn),93% (inactive),85.3% (inactive),94.1% (inactive),5.22% (inactive),88.8,94.1,-7.67% (inactive),1.29% (inactive),,,,,,,,
Cc1cc(C)c2c(=O)[nH]c(=O)n(Cc3ccccc3)c2n1,,81.7% (inactive),95.7% (inactive),10.9% (inactive),84.8,95.7,-5.26% (inactive),6.55% (inactive),64,75.5% (inactive),,,,,,

SMILES,viability [1],viability [2],viability [3],differential viability (reversal) ([4]; H69AR cells + 2 uM doxorubicin),"viability [4, 15] [%]","viability [4, 16] [%]",inhibition [5],inhibition [6],viability [7] [%],Her2 level [8],growth inhibition [9],viability increase [10],viability [11],viability [12],inhibition [13],growth inhibition [14]
CSc1nc(N2CCOCC2)c2c(c1C#N)CCCCC2,112% (inactive),,86.8% (inactive),12.9% (inactive),73.9,86.8,0.79% (inactive),17.9% (inactive),112,96% (inactive),,,,,,
CCOC(=O)c1c(C)oc2c1c1c(c3ccccc32)OCN(Cc2cccnc2)C1,83.5% (inactive),,,29.8% (inactive),21.8,51.6,-0.39% (inactive),-5.33% (inactive),83.5,75% (inactive),,,,,,
C=C(C)COc1ccc(-c2nc(N)ncc2-c2ccc(OC)cc2)c(O)c1,160% (inactive),,,1.44% (inactive),31.8,33.2,-1.56% (inactive),7.17% (inactive),160,73% (inactive),,,,,,
COc1cc2nc(SCC(=O)NC3CC3)n(CCC3=CCCCC3)c(=O)c2cc1OC,102% (inactive),,74.5% (inactive),9.46% (inactive),65.1,74.5,-2.11% (inactive),-4.33% (inactive),102,107% (inactive),,,,,,
COC(=O)c1ccc2c(=O)n(Cc3ccco3)c(SCC(=O)Nc3ccc(C)c(Cl)c3)nc2c1,77.5% (inactive),,8.06% (active),-2.23% (inactive),10.3,8.06,-1.71% (inactive),-2.7% (inactive),77.5,59.5% (inactive),,,,,,
COc1cccc(OCc2nnc(SCC(=O)OCc3ccccc3)o2)c1,101% (inactive),108% (inactive),97% (inactive),5.81% (inactive),91.2,97,-6.93% (inactive),-3.09% (inactive),,,,,,,,
CCC(CC)C1C(C#N)=C(N)Oc2n[nH]c(C)c21 (stereo not drawn),85% (inactive),91.9% (inactive),24.9% (active),-44.6% (inactive),69.6,24.9,-6.22% (inactive),-0.18% (inactive),,,,,,,,
N#Cc1ccccc1Cn1c(=O)n(Cc2ccc(C(=O)NCc3ccco3)cc2)c(=O)c2sccc21,75.5% (inactive),,77.8% (inactive),9.52% (inactive),68.3,77.8,-1.28% (inactive),-1.67% (inactive),75.5,80% (inactive),-22.5% (inactive),-4.44% (inactive),91.3% (inactive),79.5% (inactive),2.11% (inactive),
Cc1sc2nc3n(c(=O)c2c1C)NC(=O)CC3,104% (inactive),86.3% (inactive),94% (inactive),5.63% (inactive),88.4,94,-4.79% (inactive),1.82% (inactive),,,,,,,,
CCCc1cc(-n2ccnc2)n2c(nc3ccccc32)c1C#N,89.5% (inactive),,,-10.1% (inactive),55.8,45.8,-3.92% (inactive),2.06% (inactive),89.5,74% (inactive),,,,,,
OC(CCN1CCCC1)(c1ccccc1)C1CCCCC1 (stereo not drawn),93% (inactive),69.5% (inactive),95.9% (inactive),6.63% (inactive),89.3,95.9,,,,,,,,,,
COc1cc(NS(=O)(=O)c2ccc(N)cc2)ncn1,107% (inactive),75% (inactive),92% (inactive),27% (inactive),65,92,-1.56% (inactive),2.5% (inactive),,,,,,,,
CN(C)CCCN1c2ccccc2Sc2ccccc21,66.5% (inactive),74.2% (inactive),74.7% (inactive),-8.33% (inactive),83,74.7,,,,,,,,,,
CC1=C(C(=O)OCC(C)C)C(c2cc3c(cc2Br)OCO3)NC(=O)N1C (stereo not drawn),99% (inactive),,88.9% (inactive),-12.5% (inactive),101,88.9,-1.82% (inactive),-3.83% (inactive),99,75% (inactive),-13.9% (inactive),-2.54% (inactive),81.2% (inactive),68.4% (inactive),-0.395% (inactive),0.885% (inactive)
COCCN(Cc1cc2cc3c(cc2n2nnnc12)OCO3)C(=O)c1ccccc1F,94% (inactive),113% (inactive),101% (inactive),2.13% (inactive),99.3,101,-6.35% (inactive),-7.27% (inactive),,,,,,,,
COc1ccccc1NC(=O)Cc1noc(CSc2cc(C)c3ccccc3n2)n1,104% (inactive),89.5% (inactive),92.5% (inactive),11.8% (inactive),80.7,92.5,-4.59% (inactive),1.64% (inactive),,,,,,,,
CN(c1ccc(OCc2nnc(-c3ccccc3)o2)cc1)S(=O)(=O)c1ccccc1,99% (inactive),96.6% (inactive),82.9% (inactive),2.42% (inactive),80.5,82.9,-7.7% (inactive),-5.45% (inactive),,,,,,,,
